This note sets out measurements from PubChem BioAssay (NCATS).

Molecules are shown by their SMILES. Several values for one entry are separate records, joined by “and”; a condition that tells them apart may be missing. Identical values can stand only once. Results filed as inconclusive are left out. The source holds several records for some structures; these can differ, active in one and inactive in another. Activity calls are given as the source filed them. The call rests on the fitted dose curve; in most records, active means well fitted activation curve with a large enough effect; inconclusive means small, poorly fitted or top-dose-only effect; inactive means no such curve, though single readings can be large or run the other way.
Potency means the concentration at half of the fitted maximal effect.

Cellular tumor antigen p53 (Homo sapiens), sequence (P04637 whole entry, looked up): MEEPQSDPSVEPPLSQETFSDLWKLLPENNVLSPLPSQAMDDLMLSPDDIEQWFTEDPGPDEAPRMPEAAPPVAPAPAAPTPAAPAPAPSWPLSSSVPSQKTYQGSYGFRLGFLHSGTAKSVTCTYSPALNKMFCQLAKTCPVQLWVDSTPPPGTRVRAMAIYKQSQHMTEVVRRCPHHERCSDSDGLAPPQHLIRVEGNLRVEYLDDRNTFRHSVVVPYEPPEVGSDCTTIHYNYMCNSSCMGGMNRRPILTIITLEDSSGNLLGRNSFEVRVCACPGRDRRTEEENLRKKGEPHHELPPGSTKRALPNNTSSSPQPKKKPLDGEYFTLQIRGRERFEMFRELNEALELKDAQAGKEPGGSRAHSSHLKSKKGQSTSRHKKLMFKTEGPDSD

This assay addresses Cellular tumor antigen p53 (Homo sapiens) (UniProt P04637). Briefly: Primary qHTS for small molecule compounds that upregulate eGFP-tagged delta133p53alpha (in N-terminal) cells. (AID 2060322). Further: nearly all actives have a fitted effect of over 75% in size.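 On activation: cells pre-induced with doxycycline then dosed without doxycycline; series mostly up to about 56 µM; 0% = DMSO vehicle and 100% = reference activator.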 Particulars: NCI-H358 eGFP-delta133p53alpha fluorescence, 24 h; activation: hits give high values. An excerpt: Assay Development and Screening Technology
National Center for Advancing Translational Sciences (NCATS),
National Institute of Health (NIH), Rockville, Maryland
Cellular senescence (CS) is one of the hallmarks of aging and age-related diseases. Senescent cells are characterized by an irreversible growth arrest, an increase in senescence-associated beta-galactosidase (SA-beta-gal) activity and p16INK4a expression, an activation of the DNA damage response pathways, and the emergence of a senescence-associated secretory phenotype (SASP).
Delta133p53alpha, a human/primate-specific p53 protein isoform, delays or inhibits the induction of CS and SASP in various types of human cells, including progeria-derived fibroblasts, primary normal astrocytes, and CD8+ T lymphocytes. Induction of delta133p53alpha with small molecule compounds may provide therapeutic opportunities for inhibition of senescence/SASP-associated pathologies in progeria syndromes, astrocyte-mediated neuroprotection in neurodegenerative diseases, and possibly prevention and treatment of a wider range of senescence- and aging-associated diseases.
Here we report the development and validation of a cell-based quantitative high throughput screening (qHTS) assay in 1,536-well format. This qHTS assay uses the NCI-H358 cell line with doxycycline-inducible expression of enhanced green fluorescent protein (eGFP)-tagged delta133p53alpha, which allows efficient and highly quantitative measurement of the protein levels.
PROTOCOL TABLE (as described by Inglese J, Shamu CE and Guy RK. 2007)
SEQUENCE No. (e.g., 1, 2, 3, etc.); […] (e.g., Cells, Incubation, Reagent, etc.); VALUE; DESCRIPTION.
1; Cells; 4uL; 800 doxycycline treated cells / well in doxycycline-free media, 1536-well black, clear-bottom low base Aurora microplates.
2; Compounds; 23 nL; Kalypsis pin tool (Wako) equipped with 1536-well pin heads, 5-azacytidine positive control.
3; Incubation; 24 hr; 37C, 5% CO2; 95% relative humidity.
4; Aspiration; 1x; BioTek EL406 washer dispenser (Agilent).
5; Fixing; 3.5% paraformaldehyde, BioTek EL406 washer dispenser (Agilent).
6; Washing; 1x PBS; BioTek EL406 washer dispenser (Agilent).
7; Nuclei staining; 1:1000 dilution of Hoechst 33342 (Thermofisher), BioTek EL406 washer dispenser (Agilent).
8; Incubation; 20 min; in the dark at room temperature.
9; Washing; 2x, 1x PBS (ThermoFisher), BioTek EL406 washer dispenser (Agilent).
10; Reagent; 10 uL; 1x PBS per well, sealed with clear adhesive tape.
NOTES (numbers refer to sequence numbers above).
1. NCI-H358 cells expressing eGFP-tagged delta133p53alpha were grown in T75 culture flasks and treated with doxycycline for 24h, at 10 ng/ml for eGFP-D133p53a cells (N-terminal cell) and 100 ng/ml for D133p53a-eGFP cells (C-terminal cells). Cells were trypsinized, counted using a Counted 3 Automated Cell Counter (Thermo Fisher), and diluted to a concentration of 200,000 cells/ml. A Multidrop Combi Reagent Dispenser (ThermoFisher) was used to dispense 800 cells/well in […] of doxycycline-free media, into 1536-well black/clear bottom low base plates (AuroraMicroplates).
2. After plating cells, 23 nl of compound library, DMSO vehicle control or positive control (5-azacytidine) were transferred by Pin Tool (Wako). The plate map layout was the same for each plate: (column 1) non-doxycycline treated cells + DMSO vehicle control; (column 2) doxycycline treated cells + DMSO vehicle control baseline; (column 3) doxycycline treated cells + positive control 57.5 uM final concentration 5-azacytidine; (column 4) doxycycline treated cells + serial dilution of 5-azacytidine, 16-point 1:2 titration spanning 1.8 nM to […] final concentration; (columns 5-48) doxycycline treated cells + titration of library compounds.
3. Cells were incubated at 37 °C, 5 % CO2, 95% RH with breathable metal lid for 24h.
4-10. […] After two washes, 10 ul of 1X PBS (Thermo Fisher) was dispensed to each well. Clear adhesive plate seals (VWR) were applied and plates stored at 4 °C.
11. […]
As to `CC(C)CCNC(=O)c1ccc2c(c1)nc(Nc1n[nH]c3ccc(-c4ccccc4OC(F)(F)F)cc13)n2C1CCC(O)CC1` (stereo not given), the activation was 6.21% (inactive).

Consider `C[C@H](NC(=O)Cc1cc(F)cc(F)c1)C(=O)N[C@H](C(=O)OC(C)(C)C)c1ccccc1`, for which the activation was 11.5% (inactive).

Regarding `CCOC(=O)C1=C(C)NC2=C(C(=O)CC(C)(C)C2)C1c1ccc(-c2ccccc2)cc1` (stereo not given), the activation is 5.7% (inactive).

With `Cn1c(=O)c2[nH]c(Br)nc2n(C)c1=O`, the activation is -3.95% (inactive).

As for `O=S(=O)(NC1CCC(c2cc(F)ccc2F)(S(=O)(=O)c2ccc(Cl)cc2)CC1)C(F)(F)F` (stereo not given), the activation is -16.2% (inactive).

Take `Cc1ccc(O)c(N=Nc2ccccc2)n1`: the activation was 34% (inactive).

As to `CC1=C2C(=O)C=C(CO)[C@@H]2[C@H]2OC(=O)[C@H](C)[C@@H]2[C@@H](O)C1`, the activation is -3.57% (inactive).

For `Cc1nccn1CC1CCc2c(c3ccccc3n2C)C1=O` (stereo not given), the Potency is 34.7 µM (active); the activation was 4.27% (inactive) and -3.67% (inactive).

As for `CN1CCN(CCCN2c3ccccc3Sc3ccc(S(=O)(=O)N(C)C)cc32)CC1`, the activation was 6.69% (inactive).

As for `CC1OC(O[C@H]2CC[C@@]3(C)C(CC[C@]4(C)C3CC=C3C5CC(C)(C)CC[C@]5(C(=O)OC5OC(CO)C(OC6OCC(OC7OCC(O)C(O)C7O)C(O)C6O)C(O)C5O)CC[C@]34C)C2(C)C)C(O)C(O)C1OC1OC(CO)C(O)C(OC2OC(CO)C(O)C(O)C2O)C1O` (stereo not given in full), the activation is 9.16% (inactive).

`O=C(NCC(=O)N1CCCC1)Nc1ccc2cnccc2c1`: the activation was 7.14% (inactive).

Regarding `Cc1csc2c(N[C@@H](C)CN3CCN(S(=O)(=O)c4ccc(Cl)c(Cl)c4)CC3)ncnc12`, the activation was -2.86% (inactive).

`Cn1c(=O)c(F)c(Nc2ccc(I)cc2F)c2c(=O)n(CC(O)CO)cnc21` (stereo not given): the activation is 14.3% (inactive).

For `COc1cc2nccc(Oc3ccc(NC(=O)C4(C(=O)Nc5ccc(F)cc5)CC4)cc3)c2cc1OC`, the Potency was 38.5 µM (active) and the activation is 11.6% (inactive).

With `CC1(C)O[C@]23C[C@H]1C[C@H](OC(=O)c1ccoc1)[C@]2(C)[C@@H](OC(=O)c1ccoc1)CCC3(C)O` (stereo not given in full), the activation was -5.34% (inactive).

Take `OC[C@H]1O[C@@H](OCCc2ccccc2)[C@H](O)[C@@H](O)[C@@H]1O`: the activation is -2.29% (inactive).

As for `CN(C(=O)CCCOc1ccc2[nH]c(=O)ccc2c1)C1CCCCC1`, the activation was -9.21% (inactive) and -37.7% (inactive).

Take `O=C(CCCCCCC(=O)Nc1ccc([C@H]2O[C@@H](CSc3nc(-c4ccccc4)c(-c4ccccc4)o3)C[C@@H](c3ccc(CO)cc3)O2)cc1)NO`: the activation is 47.5% (inactive) and the Potency is 5.36 µM (active).

For `O=C(CCBr)N1CCN(C(=O)CCBr)CC1`, the activation is 20.9% (inactive).

Take `NS(=O)(=O)c1cc(C2(O)NC(=O)c3ccccc32)ccc1Cl` (stereo not given): the activation is -33.3% (inactive).

With `C[C@@H]1O[C@@H](O[C@H]2[C@H](O)[C@@H](O)[C@H](OC[C@H]3O[C@@H](OC(=O)[C@]45CCC(C)(C)C[C@H]4C4=CCC6[C@@]7(C)C[C@H](O)[C@H](O[C@@H]8O[C@H](CO)[C@@H](O)[C@H](O)[C@H]8O)[C@@](C)(C(=O)O)C7CC[C@@]6(C)[C@]4(C)CC5)[C@H](O[C@@H]4O[C@H](CO)[C@@H](O)[C@H](O)[C@H]4O)[C@@H](O)[C@@H]3O)O[C@@H]2CO)[C@H](O)[C@H](O)[C@H]1O` (stereo not given in full), the activation is 18.8% (inactive).

On to `CN(C)CCC(CSc1ccccc1)Nc1ccc(S(=O)(=O)NC(=O)c2ccc(N3CCN(Cc4ccccc4-c4ccc(Cl)cc4)CC3)cc2)cc1[N+](=O)[O-]` (stereo not given), for which the Potency was 16.9 µM (active).

With `O=C(O)c1ccccc1NC(=O)N1CCC(c2ccccc2C(F)(F)F)CC1`, the activation is -3.34% (inactive).

As to `CC(C)CNc1ccnc(NCc2csc(-c3ccccc3)n2)n1`, the activation is 18.4% (inactive) and 19.6% (inactive).

With `COC(=O)C[C@H]1C(C)(C)[C@H](OC(=O)C(C)C)[C@@]2(O)C(=O)[C@]1(C)C1CC[C@]3(C)C(CC(=O)O[C@H]3c3ccoc3)[C@]13O[C@@H]32` (stereo not given in full), the activation is -17.6% (inactive).

For `CNC(=O)c1c(I)c(NC(C)=O)c(I)c(C(=O)O)c1I`, the activation was -8.47% (inactive).

As to `C[C@@H]1C[C@H]2[C@@H]3CCC4=CC(=O)C=C[C@]4(C)[C@@]3(F)[C@@H](O)C[C@]2(C)[C@H]1C(=O)CO`, the activation is 0.837% (inactive).

As to `CNC(=O)c1ccc2cc(C3(O)CCn4cncc43)ccc2c1` (stereo not given), the activation was -1.49% (inactive) and -0.893% (inactive).

With `CS(=O)(=O)c1ccc([C@H](CC2CCCC2)C(=O)Nc2nccs2)cc1`, the activation is -11.6% (inactive).

`O=C(C(Cc1cccc(C(F)(F)F)c1)NS(=O)(=O)c1cc(F)c2c(c1)CCNC2)N1CCCC1` (stereo not given): the activation was -13.4% (inactive).

Consider `CN(C)CCCOc1nn(Cc2ccccc2)c2ccccc12`, for which the activation was 8.47% (inactive) and -14.3% (inactive).

Regarding `NC(=O)c1cn(Cc2c(F)cccc2F)nn1`, the activation is -12.6% (inactive) and -6.02% (inactive).

Regarding `CC1=C2C(=O)C=C(CO)C2[C@H]2OC(=O)[C@H](C)[C@@H]2[C@@H](OC(=O)Cc2ccc(O)cc2)C1` (stereo not given in full), the activation was -11.6% (inactive).

With `C=C1C(O[C@@H]2O[C@H](CO)[C@@H](O)[C@H](O)[C@@H]2O)CC2C(C)(C)C(O)CCC2(C)C1CC/C(C)=C\CO` (stereo not given in full), the activation was 6.11% (inactive).

On to `C=C1CC23CC(=O)C4C(CO)(CO)CCCC4(C)C2CCC1C3` (stereo not given), for which the activation was -3.05% (inactive).

`COCCOC(=O)C1=C(C)NC(C)=C(C(=O)OC(C)C)C1c1cccc([N+](=O)[O-])c1` (stereo not given): the Potency is 6.92 µM (active) and the activation is -10.6% (inactive).
